Assay outcomes from PubChem.
HEK cytotox – HEK 293 cell cytotoxicity. HEK 293 viability, ATP luminescence (CellTiter-Glo), 48-72 h. Potency, µM (highest dose often 115 µM), for the others: at the top dose activity change, negative = cytotoxicity, actives largely listed as inhibitors. hit rate 6.6% among 94,000. AID 1345083; note: nearly all actives have a fitted effect of over 60% in size
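Pintool-delivered compounds were incubated with HEK 293 cells (250 cells/well) at 37 degree Celsius for 48 or 72 hr. ATP-dependent luminescence (CellTiter-Glo) then reported remaining viable cells.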
hNpr1 antagonist – antagonists of human natriuretic peptide receptor Npr1. P16066. HEK293 hNpr1 GloSensor cGMP, ANP-stimulated luminescence. Potency, µM (titrated, usually from 46.3 µM), without a hit: at the highest dose activity change, negative = inhibition, actives largely listed as inhibitors. hit rate 1.6% among 76,000. AID 1347048; calls by dose curve; note: nearly all actives have a fitted effect of over 60% in size
Target sequence (P16066 whole entry, looked up): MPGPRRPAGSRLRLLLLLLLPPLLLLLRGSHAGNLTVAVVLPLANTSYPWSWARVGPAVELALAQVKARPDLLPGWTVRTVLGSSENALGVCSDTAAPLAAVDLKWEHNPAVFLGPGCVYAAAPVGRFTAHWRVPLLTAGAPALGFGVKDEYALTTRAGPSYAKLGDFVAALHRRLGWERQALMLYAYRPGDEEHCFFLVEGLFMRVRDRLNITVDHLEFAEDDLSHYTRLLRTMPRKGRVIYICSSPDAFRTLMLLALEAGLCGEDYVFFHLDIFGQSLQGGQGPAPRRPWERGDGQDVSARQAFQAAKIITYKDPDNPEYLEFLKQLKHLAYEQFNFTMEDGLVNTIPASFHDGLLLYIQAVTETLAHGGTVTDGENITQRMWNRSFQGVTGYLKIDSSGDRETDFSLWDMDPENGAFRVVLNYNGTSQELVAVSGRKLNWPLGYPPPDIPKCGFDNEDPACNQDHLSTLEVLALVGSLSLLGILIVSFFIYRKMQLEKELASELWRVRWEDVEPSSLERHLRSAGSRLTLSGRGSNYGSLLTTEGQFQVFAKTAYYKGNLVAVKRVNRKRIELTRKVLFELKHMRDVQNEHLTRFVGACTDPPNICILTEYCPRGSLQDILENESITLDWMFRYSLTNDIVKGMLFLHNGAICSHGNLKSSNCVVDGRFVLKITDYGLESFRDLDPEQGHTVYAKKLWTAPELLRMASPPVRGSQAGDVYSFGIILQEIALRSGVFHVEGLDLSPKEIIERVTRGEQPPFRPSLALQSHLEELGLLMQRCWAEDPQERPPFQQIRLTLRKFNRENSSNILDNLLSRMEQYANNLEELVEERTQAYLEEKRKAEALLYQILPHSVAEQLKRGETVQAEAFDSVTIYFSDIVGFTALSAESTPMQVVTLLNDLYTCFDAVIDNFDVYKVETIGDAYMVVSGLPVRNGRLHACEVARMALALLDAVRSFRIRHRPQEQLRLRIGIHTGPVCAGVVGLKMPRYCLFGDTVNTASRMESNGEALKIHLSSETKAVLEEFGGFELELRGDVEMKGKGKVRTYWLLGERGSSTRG
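Compound pre-incubated 30 min at room temperature on GloSensor-loaded HEK293 cells stably carrying hNpr1 and the pGS-40F cGMP biosensor. Stimulation uses hNppA at 0.1 nM final; luminescence is taken at baseline and 20 min post-agonist.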
GPT2 inh – GPT2 alanine aminotransferase inhibition | Q8TD30 | Recombinant GPT2, coupled pyruvate oxidase/HRP Amplex Red fluorescence | Potency, µM (doses to about 57.7 µM), for inactives: at the top dose activity change, negative = inhibition, usual class: inhibitors | hit rate 0.25% among 100,000; note: nearly all actives have a fitted effect of over 60% in size
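GPT2 10ng/uL, a-KG 250uM, L-Ala 2mM, HEPES pH7.5 + 0.0001% Tween; 30 min RT. Then Amplex mix (PO/HRP/ThPP), 30 min RT dark, fluorescence. AOA 50uM used as positive control.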
Luciferase inh – blocks purified firefly luciferase enzyme activity; AID 1347043; Potency, µM (top dose mostly 115 µM), hits mostly inhibitors; P08659; purified P. pyralis luciferase, luminescence, biochemical; hit rate 2.5% among 76,000; note: nearly all actives have a fitted effect of over 65% in size
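Inhibitors were tested against purified firefly luciferase in a biochemical, low-substrate format (both substrates at 10uM) and luminescence measured with a CCD imager.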
3T3 cytotox – cytotoxic compounds in NIH 3T3 cells | hit rate 4.3% among 94,000 | Potency, µM (series often up to 96.7 µM), for inactives: at the top dose activity change, negative = cytotoxicity, hits mostly inhibitors | NIH 3T3 viability, CellTiter-Glo ATP luminescence, 48-72 h | AID 1345082; note: nearly all actives have a fitted effect of over 55% in size
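Cells were seeded at 400 per well, treated with pin-transferred compound, and kept 48 or 72 hr at 37 °C before CellTiter-Glo addition and luminescence imaging of cellular ATP.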
Numbers without * were called inactive; i = inactive; ? = inconclusive; . = no result shown; ! = not active in a repeat; [ ] = remark or other dose. Compounds with a hit are over-represented: about 10% of the library has one in this group of screens. Unless noted, calls come from the whole dose curve; as a rule, active = well fitted curve in the direction sought with a large enough effect; inconclusive = small, poorly fitted or top-dose-only effect, or another doubt; inactive = no such curve, though single readings can be large; an effect the other way counts as inactive or inconclusive. % is set by controls: 0 for no effect and ±100 for the full control effect; potency is the fitted concentration of half-maximal effect.

SMILES	HEK cytotox	hNpr1 antagonist	GPT2 inh	Luciferase inh	3T3 cytotox
C=CCOc1c(OC)ccc2c1CN(CCOC)C(=O)CCN2CC(O)Cc1ccccc1 (centres undefined)	?	.	.	.	-19%
Cc1ccc(C2=NC3(CCN(C(=O)c4cccs4)CC3)ON2)cc1	-15%	-12%	i	?	-19%
COc1cc(NC(=O)Nc2nc3c(s2)C[C@]2(C)CC[C@@H]4[C@H](OC(=O)[C@H]4C)[C@H]2[C@@H]3C)cc(OC)c1	?	8%	-17%	?	?
O=C(NCC1CCCCC1)C1CCN(c2nccc(Nc3ccccc3Cl)n2)CC1	35µM*	.	i	.	32µM*
COc1ccc(CN2CC(CN[S+](=O)([O-])c3ccccc3)C3(C2)CN(c2ccccc2)C3)cc1O (centres undefined)	?	-11%	i	i	22µM*
COc1ccc(CCNC(=O)c2cc3n(n2)CC(c2ccc4c(c2)OCO4)OC3)cc1OC (centres undefined)	?	?	-26%	i	?
CCC(C)NC(=O)C1COC2(CCN(C(=O)CC(C)(C)C)CC2)N1C(=O)c1ccc(OC)cc1 (centres undefined)	-25%	-3%	-20%	i	-26%
CCCc1c(-c2ccc(O)cc2)nn(-c2ccc(O)cc2)c1-c1ccc(O)cc1	.	.	-7%	.	.
Cc1ccccc1C(=O)N(C)Cc1ccc(-c2ccccc2)cc1	?	?	-3%[88.5 µM]	i	50µM*
NCCn1cc(C(=O)NCCS(=O)(=O)N2CCCC2)nn1	-2%	7%	-7%	i	-4%
CC(C)NC(=O)CCC1CCN(C(=O)c2ccccc2F)CC1	2%	0%	-21%	40µM*	i
CC(C)CNC(=O)c1cc(C2CC2)nc2c1c(C1CCNC1)nn2C (centres undefined)	i	.	i	.	-2%
COc1ccc(S(=O)(=O)N[C@H]2[C@H](O)[C@H](O)C[C@@H]2c2ccccc2C)cc1	5%[172 µM]	3%[70.6 µM]	-8%[88.5 µM]	i	3%[138 µM]
COc1ccc(-c2ccnc3nc(Cc4cc(F)cc(F)c4)nn23)c(F)c1	40µM*	-7%	-3%	i	?
CCN1c2cc(C(=O)Nc3ccc(OC)c(Cl)c3)ccc2C(=O)N2CCCCCC21 (centres undefined)	11µM*	-22%	i	i	?
CCOc1ccc(NC(=O)Cn2cccc2-c2nc(-c3ccccc3)no2)cc1	28µM*	-4%	-4%	i	?
O=C(NCc1cccnc1)[C@@H]1C[C@@H](c2ccc(F)cc2)N(Cc2ccccc2)C1	?	1%[70.6 µM]	i	i	?
CN(Cc1ccccc1)C(=O)[C@H]1O[C@H](CCN2CCN(c3ccc(F)cc3)CC2)CC[C@@H]1O	?	6%	3%	i	i
CN1CCN(CCOc2cc(OC3CCOCC3)c3c(Nc4c(Cl)ccc5c4OCO5)ncnc3c2)CC1	.	.	2%	.	.
CC(C)CS(=O)(=O)Nc1ccc([C@H]2OCC(=O)N(C)[C@@H]2CO)cc1	-8%[172 µM]	1%[70.6 µM]	i	i	-12%[138 µM]
O=C(CCN1c2ccccc2Sc2ccccc21)N1CCCC(c2nc(C3CCOCC3)no2)C1 (centres undefined)	40µM*	-25%	0%	i	?
O=C(NC1CCCCCC1)C1CCCN(c2ccnc3ccnn23)C1 (centres undefined)	79µM*	.	i	.	?
COc1cccc(C(=O)NC2CCN(C(=O)c3ccc(-c4cccc(OC)c4)cc3)CC2)c1	?	.	2%	.	?
CN(Cc1ccc(F)cc1)C(=O)c1cn(Cc2ccccc2C(F)(F)F)nn1	7.9µM*	4%	?	i	?
O=C(Cc1ccccn1)N1CCN(c2nccc(Nc3ccccc3F)n2)CC1	?	.	i	.	?
SMILES	HEK cytotox	hNpr1 antagonist	GPT2 inh	Luciferase inh	3T3 cytotox
CSc1cccc(NC(=O)Nc2cccc(-c3ccc(N4CCCC4)nn3)c2)c1	?	-30%	-8%	1.8µM*	?
CN(Cc1ccc(F)cc1)C(=O)C1CCCC1	-21%[172 µM]	3%[70.6 µM]	i	i	?
COc1ccc(CNC(=O)N2CCc3nnc(C4CC4)n3CC2)cc1	-1%	.	i	.	-15%
O=C(NCc1ccc(F)cc1)c1csc(N2CCN(c3ccccc3F)CC2)n1	-6%	-6%	4%	i	-13%
CCOC(=O)C(C)N1CCOc2c(O)cc(-c3cccc(Cl)c3)cc2C1 (centres undefined)	45µM*	?	2%[11.5 µM]	i	?
Cc1nc2c(s1)C[C@]1(C)CCC([C@H](C)C(=O)N3CCOCC3)[C@H](O)[C@H]1[C@@H]2C (some centres undefined)	-12%[172 µM]	2%[70.6 µM]	-4%[88.5 µM]	i	-18%[138 µM]
COCc1ccc(C(=O)N2CC[C@@H](c3ccc4c(c3)OCO4)[C@H](O)C2)o1	-20%	-3%	-17%	i	-13%
COc1ccc(C2Cn3cnc(C(=O)N4CCC(C(=O)Nc5cccc(Cl)c5)CC4)c3CO2)cc1 (centres undefined)	?	-24%	i	40µM*	-2%
Cn1nccc1C(O)c1cc2n(n1)CCN(S(=O)(=O)c1ccccc1)C2 (centres undefined)	-14%	6%	i	i	?
CCC1Oc2ccc(NC(=O)c3ccc4c(c3)OCO4)cc2CN(Cc2ccc(F)cc2)C1=O (centres undefined)	14µM*	-13%	i	?	?
CC1=C[C@@H](CNC(=O)CCCC(=O)O)[C@H](C(C)C)C[C@H]1Cc1nc2c(C)cccc2[nH]1	-17%[172 µM]	4%[70.6 µM]	i	i	-27%[174 µM]
O=C(NCc1ccc(F)cc1F)C1CCN(C(=O)c2ncn3c2COC(c2ccc(F)cc2)C3)CC1 (centres undefined)	-9%	-12%	3%	?	-17%
COc1cccc(CC(=O)N2CCN(c3cc(-c4ccc(Cl)cc4)[nH]n3)CC2)c1	?	?	i	i	?
O=C(NC[C@H]1O[C@H](Cc2cc(-c3ccc(F)cc3)on2)CC[C@@H]1O)NC1CCCCC1	?	10µM*	0%[88.5 µM]	71µM*	89µM*
COc1ccc(-c2cnc3[nH]cc(CC(=O)N(C)C)c3c2)cc1	?	?	i	22µM*	13µM*
O=C(Cc1ccc(N(Cc2ccccc2)C(=O)c2ccco2)cc1)Nc1ccccc1	35µM*	-15%	i	?	?
Cc1cn2nc(C(=O)NC3CCCCCC3)cc2c(N2CCSCC2)n1	45µM*	-2%	i	i	?
O=c1[nH]c2cccnc2n1C1CCCC1	?	24%[70.6 µM]	i	i	?
COc1cccc(-c2cc(C3CCN(C(=O)NC4CCCC4)CC3)[nH]n2)c1	?	-22%	i	i	-16%
